Compounds with a hit are over-represented: about 9.3% of the library has one in this group of screens.
Rab9 promoter act: activates the Rab9 promoter | Potency, µM (series often up to 9.22 µM), for the others: at the top dose activation, negative = inhibition, most hits filed as activators | AID 485297 | Huh7 Rab9 promoter-luciferase reporter, luminescence, 24 h | 2.8% of 320,000 active; also: % of control where 0% means no effect; nearly all actives have a fitted effect of over 60% in size
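Cells were plated at 1500 per well in reduced-serum medium with 10% FBS and left 2 h. Compound in DMSO was then added for 24 h at 37 °C. Reporter signal was read by luminescence after 10 min with luciferase detection reagent.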
ELG1 genotoxic: induces genotoxicity in HEK293T cells with luciferase-tagged ELG1 | HEK293T ELG1-luciferase reporter, luminescence, 16 h | AID 504466 | Potency, µM (series often up to 46 µM), inactives show at the top dose activity change, positive = activation, usual class: activators | 1.3% of 330,000 active; also: % of control where 0% means no effect; nearly all actives have a fitted effect of over 60% in size
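HEK293T cells expressing luciferase-tagged ELG1 were exposed to compound or DMSO vehicle for 16 hr at 37 °C and 5% CO2. Luciferase activity was then measured with ONE-Glo after 30 min at room temperature.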
NPC1 prom act: activators of NPC1 promoter. Potency, µM (highest dose often 9.22 µM), for inactives: at the highest dose activation, hits mostly activators. AID 485313. Huh7 NPC1 promoter luciferase reporter, 24 h. 2.4% of 320,000 active; also: % of control where 0% means no effect; nearly all actives have a fitted effect of over 60% in size
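Stable NPC1-promoter luciferase Huh7 line; cpd (DMSO) 24 h, 37 °C, 5% CO2; Amplite luciferase reagent 10 min RT; luminescence readout. qHTS format.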
FLuc counter: firefly luciferase modulation, counter-screen for miR-21 project; P08659; purified FLuc, Km substrates, luminescence inhibition; Potency, µM (highest dose often 57.5 µM), without a hit: at the highest dose activity change, negative = inhibition, actives largely listed as inhibitors; 6.9% of 360,000 active; AID 588342;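 also: plate controls were vehicle for no effect and reference inhibitor for full effect; nearly all actives have a fitted effect of over 55% in size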
Target sequence (P08659 whole entry, looked up): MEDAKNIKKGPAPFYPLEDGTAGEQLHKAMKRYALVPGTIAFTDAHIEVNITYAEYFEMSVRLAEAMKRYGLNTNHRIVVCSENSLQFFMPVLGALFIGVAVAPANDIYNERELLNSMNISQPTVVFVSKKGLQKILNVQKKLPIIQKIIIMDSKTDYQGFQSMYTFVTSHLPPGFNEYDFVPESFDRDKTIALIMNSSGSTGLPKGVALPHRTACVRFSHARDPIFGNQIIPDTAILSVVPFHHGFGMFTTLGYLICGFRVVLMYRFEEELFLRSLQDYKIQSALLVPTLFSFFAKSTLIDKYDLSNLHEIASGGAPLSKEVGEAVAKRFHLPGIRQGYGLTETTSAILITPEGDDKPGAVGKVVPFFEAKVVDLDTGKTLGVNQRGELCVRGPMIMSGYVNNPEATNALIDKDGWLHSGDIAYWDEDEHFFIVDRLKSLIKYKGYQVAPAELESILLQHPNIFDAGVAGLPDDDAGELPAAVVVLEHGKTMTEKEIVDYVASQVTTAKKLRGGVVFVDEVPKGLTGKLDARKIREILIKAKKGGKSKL
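Purified P. pyralis luciferase, 10 nM final, with Km-level 10 uM D-luciferin and 10 uM ATP in 50 mM Tris acetate pH 7.5, 10 mM Mg acetate, 0.01% Tween-20, 0.05% BSA; 6-point qHTS titration about 60 µM downward; luminescence read.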
ELG1 DNA repair: inhibitors of ELG1-dependent DNA repair in HEK293T cells; 2.3% of 330,000 active; Potency, µM (top dose mostly 46.1 µM), inactives show at the highest dose activity change, negative = inhibition, hits mostly inhibitors; AID 504467; HEK293T ELG1-luciferase reporter, luminescence, 16 h; DNA damage induced by 5-fluorouridine; also: % is scaled to controls: 0 for no effect and ±100 for the full control effect; nearly all actives have a fitted effect of over 55% in size
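Step one: seed 2,000 cells per well. Step two: pin-transfer compound or DMSO alongside 5-fluorouridine. Step three: incubate 16 hr, 37 °C, 5% CO2. Step four: add ONE-Glo, wait 30 min, read luminescence.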
SMN2 splice up: SMN2 splice variant enhancement | HEK293 SMN2-luciferase splicing reporter, luminescence, 30-36 h | Potency, µM (top dose mostly 46.1 µM), without a hit: at the top dose activity change, positive = activation, actives largely listed as activators | 2.8% of 210,000 active; also: % of control where 0% means no effect; nearly all actives have a fitted effect of over 55% in size
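qHTS luciferase splicing reporter: luminescence rises when SMN2 exon 7 is included in transfected HEK293 cells. Compound exposure lasted 30-36 h at 37C, with 4.5 mM final sodium butyrate as control, followed by a ONE-Glo read.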
Starred values were filed as active, the others as inactive; ? = inconclusive; . = no result shown; [ ] = remark or other dose. Calls follow the shape of the dose curve; as a rule, active = well fitted curve in the direction sought with a large enough effect; inconclusive = small, poorly fitted or top-dose-only effect, or another doubt; inactive = no such curve, though single readings can be large; an effect the other way counts as inactive or inconclusive. Potency is read from the fitted curve at half-maximal effect.

SMILES	Rab9 promoter act	ELG1 genotoxic	NPC1 prom act	FLuc counter	ELG1 DNA repair	SMN2 splice up
CCOC(=O)CCSc1nc(C)c2ccccc2n1	4%	?	-2%	?	?	-3%
O=c1c2c3c(sc2nc(N2CCNCC2)n1-c1cccc(Cl)c1)CCCCC3	-2%	-1%	-5%	6%	7%	.
COc1ccc(CCNc2ncnc3c2cnn3-c2ccc(F)cc2)cc1	.	.	.	-16%	.	.
CCN(CC)Cc1c(O)ccc2c1O/C(=C\C=C\c1ccccc1)C2=O	-4%	-1%	-4%	12µM*	-16%	.
COc1ccc(Cc2nc3ccc(C(=O)NCc4cc(C)no4)cc3o2)cc1OC	-4%	-6%	0%	4%	20%	.
S=C(NCCc1ccc(Cl)cc1)NC1CCCCC1	?	-7%	4µM*	19µM*	?	.
O=C(OCC(=O)N1CCOCC1)c1ccc[nH]c1=O	7%	2%	-1%	3%	0%	-11%
Cc1ccc(NC(=O)c2ccco2)c([N+](=O)[O-])c1	2.8µM*	?	2.8µM*	?	?	22µM*
O=S(=O)(NCc1cc(-c2ccc(Cl)cc2)no1)c1ccccc1	1%	3%	2%	3%	11%	-5%
COc1ccc(NC(=O)CN2CCN(c3ccc(C)cc3C)CC2)cc1	-8%	-3%	5%	2%	26%	.
Cc1ccc(/C=N/NC(=O)c2ccccn2)o1	?	?	?	24µM*	?	?
CC(C)CC(=O)NS(=O)(=O)c1ccc(NC(=O)c2ccco2)cc1	-6%	1%	-10%	0%	?	.
O=C(OCc1nnc(-c2ccc([N+](=O)[O-])cc2)o1)C1CC(=O)N(CCc2ccccc2)C1 (stereo unspecified)	-6%	0%	3%	-3%	16%	.
COc1cc(/C=N/N2CCCCC2)cc(OC)c1O	5%	3%	0%	-17%	7%	.
c1ccc(-c2csc3ncnc(NCc4ccccn4)c23)cc1	-18%	-13%	-6%	-16%	12µM*	.
C/C(=N/OC(=O)c1c(F)cccc1F)c1nccs1	-1%	-8%	-4%	4.8µM*	?	4%
Cc1ccc(NC(=O)c2cccc(C(=O)OC(C)C)n2)c(Br)c1	-3%	-1%	-3%	?	?	13%
CCc1cc2c(=O)c(-c3nc4ccccc4[nH]3)coc2c(CN2CCCCC2)c1O	2%	-4%	7%	?	?	.
CCOC(=O)N1CCC(n2c(SCC(=O)OCc3ccccc3)nc3ccsc3c2=O)CC1	-2%	-17%	0%	1%	23µM*	-23%
CC1(c2ccc(OC(F)F)cc2)NC(=O)N(CC(=O)Nc2ccc3c(c2)OCO3)C1=O (stereo unspecified)	-6%	-4%	1%	4%	-5%	-12%
COC(=O)c1ccccc1NC(=O)CN1CCC(NC(=O)c2ccc(C)cc2)CC1	-2%	-4%	4%	-20%	16µM*	?
Cc1ccccc1-c1nc2sc(C)c(C)c2c(=O)o1	-1%	3%	-2%	7.6µM*	?	.
COc1ccc(/C=N/NC(=O)c2ccccc2O)cc1Cn1cc([N+](=O)[O-])cn1	0%	-5%	1%	?	7%	.
Cc1c(C(=O)N2CCc3ccccc32)oc2ccccc12	3.5µM*	3.7µM*	?	0.95µM*	?	3.5µM*
CCOc1ccc(/C=N/NC(=O)c2[nH]c3ccc(C)cc3c2C)cc1	4%	-2%	-3%	11µM*	-7%	.
SMILES	Rab9 promoter act	ELG1 genotoxic	NPC1 prom act	FLuc counter	ELG1 DNA repair	SMN2 splice up
O=C(/C=C/c1ccc(F)cc1)c1ccccc1Br	-4%	-15%	-3%	19µM*	-24%	-8%
Cc1ccc(N2C(=O)C(Cl)=C(NCc3ccccc3)C2=O)c(C)c1	3%	-4%	-2%	?	0%	-1%
COC(=O)c1ccc(NC(=O)Nc2cccc(F)c2)cc1	1.8µM*	7%	?	4.8µM*	?	.
CCc1cc2c(=O)oc(-c3ccc(F)cc3)nc2s1	12%	1%	2%	4.8µM*	2%	.
CC1CCN(c2nc(-c3ccc(C(C)(C)C)cc3)nc3ccccc23)CC1	.	.	.	5.4µM*	.	-1%
Fc1ccccc1COc1ccc(-c2nnn(Cc3ccccc3F)n2)cc1	0%	-2%	4%	-17%	9%	-11%
O=C(Nc1ccccc1Cl)c1ccc2nccnc2c1	2.5µM*	2%	3.2µM*	11µM*	?	.
O=C(NC12CC3CC(CC(C3)C1)C2)c1ccc(Br)o1	-2%	-12%	-2%	17µM*	14%	.
CCOC(=O)C1CCCN(C(=O)c2ccc3nc(-c4ccc(OC)c(OC)c4)c(-c4ccc(OC)c(OC)c4)nc3c2)C1 (stereo unspecified)	3%	-1%	-3%	1%	1.8µM*	.
COc1cc(N)c(Br)cc1C(=O)O	10%	3%	0%	-4%	?	4%
Cc1cc(C)c(C(=O)/C=C/c2ccc(C(C)C)cc2)c(=O)[nH]1	-9%	-9%	-1%	?	21µM*	-70%
O=C(Cc1ccc(F)cc1)Nc1nccs1	4%	-11%	-1%	-1%	-5%	.
Cc1cccc(Nc2nnc(SCc3cc(=O)n4cc(C)ccc4n3)s2)c1	0%	-11%	-1%	-5%	?	-10%
COc1ccc(C(=O)NC(=O)COC(=O)c2ccc(C)o2)cc1	1%	0%	-4%	-3%	19%	.

Screening data as filed in PubChem BioAssay.
